Only some compounds are listed: those with a hit (about 1.6% of all), similar ones and a draw of the others.
NRP1-CendR mod: alters CendR peptide binding to human NRP-1. FAM-RPARPAR peptide binding to NRP-1, fluorescence polarization. inhibition, % at 25 µM. actives 0.85% (n = 360,000). AID 602438;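 active = inhibition or corrected inhibition above about 18%, plus a signal ratio from 0.5 to 1.5, limit read from the data, passing the limit was not always enough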
ATG4B inh: ATG4B (human) cysteine protease inhibition | Q9Y4P1 | ATG4B cleavage of LC3-PLA2, NBD-HPC fluorescence, 1 h | inhibition, % at 8.33 µM | actives 0.51% (n = 340,000); in the data active = inhibition above about 40%
PKA-R2B activ: PKA-R2B complex activation; PKA-R2B holoenzyme dissociation, Cy5-IP20 fluorescence polarization; R2B truncated from residue 108, S112A mutant; 0% DMSO only, 100% 113 µM cGMP; actives 0.079% (n = 340,000); AID 504700; activation, % at 11.4 µM; P22694+P31323;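 active = activation above a cutoff set at the mean over all compounds plus 3 SD, cut at about 18% in these data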;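 note: higher means more holoenzyme dissociation and a rise in polarization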
VLA-4 inh: inhibition in a human VLA-4 binding assay | P13612 | VLA-4 expressing cells, ligand binding flow cytometry | inhibition, % (about 7 µM as worked out from the volumes in the protocol) | actives 0.2% (n = 330,000)
PKA-R1A activ: activators of PKA-R1A complex. P00514+P68181. activation, % at 11.4 µM. AID 504707. actives 0.083% (n = 340,000). PKA-R1A dissociation, Cy5-IP20 fluorescence polarization; scaled: DMSO 0%, 113 µM cGMP 100%;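 active = percent activation above the mean of all tested compounds plus 3 SD, cut at about 19% in these data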;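 note: higher means more PKAc released from R1A so a rise in polarization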
ATG4B confirm: confirmation of human ATG4B inhibitors; shares compounds with ATG4B inh; ATG4B protease fluorescent substrate cleavage assay; inhibition, % at 8.33 µM; actives 92% (n = 320); AID 504757; in the data active = inhibition above about 39%
PLA2 counter: inhibits human PLA2, flagging false ATG4B inhibitors; shares compounds with ATG4B inh; purified PLA2, NBD-C6-HPC fluorescence, 45 min; inhibition, % at 8.33 µM; actives 66% (n = 1,600)
* hit, by the source's call; nt = no result shown. Cut-off read from the data, not from the text of the source, unless noted: active = inhibition above about 50%; inactive = the rest.

SMILES | NRP1-CendR mod | ATG4B inh | PKA-R2B activ | VLA-4 inh | PKA-R1A activ | PLA2 counter | others
Cc1cnc(=O)[nH]c1SCc1ccc([N+](=O)[O-])cc1 | 3 | -7 | -5 | 2 | -2 | nt
CCc1ccccc1N1CCN(S(=O)(=O)c2cc(OC)ccc2OC)CC1 | -6 | 57* | 2 | 20 | -7 | 52*
COCCCNC(=S)N1CCN(c2nc(C)nc3sc4c(c23)CCCC4)CC1 | 16 | 47* | 13 | 4 | -8 | 63*
CCc1nc2c(OCc3cccc(OC)c3)cccn2c1N(C)C(=O)c1ccc(OC)cc1 | -4 | nt | nt | nt | nt | nt
Cn1cnc([N+](=O)[O-])c1Nc1cccc(O)c1 | 6 | -1 | 6 | -2 | 16 | nt
Cc1sc2nc(C(C)C)nc(SCC(=O)N3c4ccccc4CC3C)c2c1C (stereo not drawn) | -3 | 75* | -4 | 8 | -1 | 77*
Cc1cc(NC(=O)CO/N=C/c2ccc3c(c2)OCO3)ccc1Br | 5 | -6 | -1 | 0 | -7 | nt
CC(=O)Nc1ccc(C(=O)N/N=C/c2cc(Br)cc(Br)c2O)cc1 | -41 | -8 | -6 | -9 | 7 | nt
CSc1ccccc1NC(=O)c1cnccn1 | -7 | 2 | -13 | -10 | 2 | nt
N#CCC(=O)Nc1ccc(C(=O)NCc2cccc(Cl)c2)cc1 | -21 | 53* | 3 | 5 | 6 | 71*
O=c1cccc(-c2cccc3ccccc23)o1 | -9 | nt | nt | nt | nt | nt
Cc1ccsc1CN1CC(=O)N(c2c(C)cccc2C)C1=S | 1 | 85* | -10 | 0 | -15 | 93*
Cc1ccc(/C=N/Nc2ccnc3cc(Cl)ccc23)c(C)c1 | 4 | 46* | -6 | 2 | -8 | 40
CC1(c2nnnn2-c2ccc3c(c2)OCCO3)CCC(=O)N1CCc1ccccc1F (stereo not drawn) | 22 | nt | nt | nt | nt | nt
Cn1nc([N+](=O)[O-])c(C(C#N)c2ccccn2)c(Cl)c1=O (stereo not drawn) | 19 | -4 | -12 | 11 | -12 | nt
O=C(Nc1cc(S(=O)(=O)Nc2ccc(Cl)cc2)ccc1N1CCCCC1)c1ccc(F)cc1 | -1 | 42* | -13 | 32 | -13 | 28
NS(=O)(=O)c1ccc(CCNC(=O)Cc2ccc(S(=O)(=O)N3CCOCC3)s2)cc1 | -30 | 7 | 0 | -22 | 0 | nt
Cc1ccc(S(=O)(=O)N(CC(=O)Nc2cccc([N+](=O)[O-])c2)C2CCCCC2)cc1 | 0 | 45* | 0 | -4 | -6 | 51*
Oc1ccc(-c2csc(Nc3ccc4c(c3)OCO4)n2)c(O)c1 | -8 | 42* | -1 | nt | -4 | 59*
O=C(NC1CCc2ccccc21)C1CCN(S(=O)(=O)c2ccc(Cl)cc2)CC1 (stereo not drawn) | 2 | 46* | 4 | 8 | -3 | 40
Cc1cc(C)c2sc(N(CCCN(C)C)C(=O)c3ccc(S(=O)(=O)N(C)Cc4ccccc4)cc3)nc2c1 | 0 | 42* | 7 | 14 | -1 | 49
COc1ccc(OC)c(CN2C(=O)CN(S(C)(=O)=O)CC2(C)C(=O)NCc2ccccc2)c1 (stereo not drawn) | 3 | nt | nt | nt | nt | nt
COc1ccc(C(=O)C2CCCN(C(=O)c3c4c(nn3C)CCCC4)C2)cc1F (stereo not drawn) | 17 | 0 | 1 | -6 | -5 | nt
Cc1ccc2nc3c(cc(C(=O)NC4CCS(=O)(=O)C4)n3Cc3ccccc3)c(=O)n2c1 (stereo not drawn) | 2 | 4 | 1 | 27 | -8 | nt
O=C(O)c1ccccc1C(=O)Nc1nc(-c2ccc3ccccc3c2)cs1 | -18 | 83* | 5 | -1 | -7 | 84*
SMILES | NRP1-CendR mod | ATG4B inh | PKA-R2B activ | VLA-4 inh | PKA-R1A activ | PLA2 counter | others
O=C1NC[C@@H](CCCCN2C[C@H](Cc3ccc(O)cc3)N(CCc3ccccc3)C(=O)C2=O)N(CCC2CCCCC2)C1=O | -9 | nt | nt | nt | nt | nt
NC(=O)C1CCN(c2nc(-c3cc4ccccc4o3)cs2)CC1 | -8 | 45* | -4 | -8 | -10 | 49
Cc1cc(C)cc(N2C(=O)CN(Cc3sccc3C)C2=S)c1 | -12 | 94* | -2 | -12 | -4 | 94*
Cc1ccc(-c2csc(NC(=O)c3cccc([N+](=O)[O-])c3C(=O)O)n2)cc1 | -1 | 53* | 0 | 7 | -10 | 69*
Cc1oc2c(c1C(=O)c1ccccc1)C(=O)C(=O)c1ccccc1-2 | 3 | 13 | -10 | -6 | -8 | nt
CC(=O)N[C@@H](Cc1c[nH]c2ccccc12)C(=O)NC1CCCc2ccccc21 (stereo partly drawn) | -4 | 13 | 0 | 3 | -4 | nt
Cc1nn(Cc2c(Cl)cccc2Cl)c(C)c1NC(=O)CCCn1nc([N+](=O)[O-])c(Cl)c1C | 8 | 46* | 3 | 17 | -2 | 49 | ATG4B confirm=70*
CN1CCSc2ccc(C(=O)NCc3cccc(Br)c3)cc21 | -10 | 41* | 7 | 7 | -6 | 57*
CC1=CC(=O)C(C(C)C)=C/C1=N/OC(=O)c1cccc([N+](=O)[O-])c1 | -1 | 3 | -5 | -10 | 1 | nt
CCNC(=O)C1CCCN(C(=O)c2ccc3c(c2)OCO3)CC1 (stereo not drawn) | -3 | nt | nt | nt | nt | nt
O=C(CCc1nc(-c2cccs2)no1)NCc1ccc(F)cc1Cl | -14 | 43* | -3 | -9 | 3 | 54*
S=C(NCCc1ccccc1)NCCc1ccccc1 | 12 | -1 | -1 | -16 | -17 | nt
O=C(O)c1ccc(C[n+]2c(-c3ccccc3)csc2Nc2ccccc2)cc1 | -4 | 42* | -2 | 5 | -1 | 17 | ATG4B confirm=84*
CCCCOCCCNC(=O)C[C@@H]1C[C@@]2(C(=O)OCC)CCCC=C2N(Cc2ccc(Cl)cc2Cl)C1=O | -8 | nt | nt | nt | nt | nt
O=S(=O)(c1ccc2c(c1)C(O)c1ccccc1CC2)C(F)(F)F (stereo not drawn) | 12 | 40* | -3 | -8 | -1 | 60*
Cc1ccc(-c2cc(=O)c3cc(C)ccc3[nH]2)cc1 | 30* | 72* | -1 | nt | -1 | -13
CCc1nn(CCCC(=O)NCc2ccccc2Br)c(=O)c2cc3occc3n12 | -5 | 51* | -9 | 5 | -11 | 43 | ATG4B confirm=66*

Screens: PubChem BioAssay, several laboratories
